D2 ag-1: agonists of human D2 dopamine receptor. P14416. HEK293 T-REx D2 cells, calcium flux agonist mode. activation, % at 2 µM. actives 0.53% (n = 340,000);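 active means activation over 3 SD above normal in the single-dose calcium agonist read, cut at about 30% in these data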; further: 0% is about no effect
Target sequence (P14416 whole entry, looked up): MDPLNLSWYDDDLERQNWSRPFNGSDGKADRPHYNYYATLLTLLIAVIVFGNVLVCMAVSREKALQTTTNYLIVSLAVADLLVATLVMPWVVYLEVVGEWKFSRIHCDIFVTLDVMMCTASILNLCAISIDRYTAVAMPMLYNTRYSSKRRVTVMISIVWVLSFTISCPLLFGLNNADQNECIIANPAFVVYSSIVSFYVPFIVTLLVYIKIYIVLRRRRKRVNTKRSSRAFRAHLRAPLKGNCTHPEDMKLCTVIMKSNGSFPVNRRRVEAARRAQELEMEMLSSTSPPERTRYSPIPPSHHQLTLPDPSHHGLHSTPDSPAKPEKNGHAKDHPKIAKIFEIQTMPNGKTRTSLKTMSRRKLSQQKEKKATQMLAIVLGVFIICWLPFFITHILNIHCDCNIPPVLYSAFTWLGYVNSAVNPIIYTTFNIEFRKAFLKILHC
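Agonism scored from kinetic calcium signal (1 read/sec, 180 s) following compound pin transfer, after a 10 s baseline. Cells: HEK293 Trex line expressing inducible D2 receptor coupled to calcium, dye-loaded after overnight culture at 30 C.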
D2 PAM-1: positive allosteric modulators of human D2 dopamine receptor. P14416. HEK293 T-REx D2, calcium flux, EC20 dopamine potentiation. potentiation, % at 10 µM. actives 0.34% (n = 340,000). AID 485347;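 active means potentiation over 3 SD above the plate norm, cut at about 30% in these data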; further: 0% is about no effect
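Tetracycline-induced Hek293 Trex D2 cells, force-coupled to calcium, loaded with no-wash calcium dye. Compound added with 180 s kinetic read for agonism, then EC20 dopamine and a further 180 s read for potentiation.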
D2 ag-2: human D2 receptor agonism in beta-arrestin assay; actives 0.084% (n = 360,000); activation, % (concentration not given with the values); AID 624465; P14416; DiscoveRx PathHunter D2 beta-arrestin, luminescence, 90 min; 100% = 57 uM dopamine signal; in the data active means activation above about 40%; inconclusive means between about 15% and that limit
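Agonist mode: compounds alone added to overnight-plated D2 PathHunter cells for 90 min at 37 C, with 57 uM final dopamine (EC100) defining full response. Beta-arrestin recruitment detected by chemiluminescent reagent, read after 1 h at ambient temperature.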
D2 antag: D2 dopamine receptor (human) antagonism; P14416; HEK293 TREx D2 cells, calcium flux, dopamine EC80; inhibition, % at 10 µM; actives 2% (n = 340,000); in the data active means inhibition above about 30%; inactive means below that, where a call was filed; further: 0% is about no effect
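Antagonism is scored as inhibition of an EC80 dopamine-evoked calcium signal in a force-coupled, tetracycline-inducible HEK293 T-REx D2 line, with compound present 180 s before agonist.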
D2 PAM-2: potentiates the human D2 dopamine receptor allosterically; P14416; DiscoveRx D2 beta-arrestin cells, luminescence, 90 min; 100% = 57 uM dopamine signal; potentiation, % (test concentration not listed); actives 0.23% (n = 360,000); AID 624464; in the data active means potentiation above about 50%; inconclusive means mostly about 30% to 49%
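D2 cells co-treated with compound plus 50 nM dopamine (EC20) for 90 min at 37 deg C to detect potentiation. Beta-arrestin recruitment was read as enzyme-fragment luminescence after 1 h at ambient temperature. Full response was set by 57 uM dopamine.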
* = called active by the depositor; u = inconclusive; x = not tested or not shown. In the library only some 2.4% were active in any assay of this set; here they are far more common.

SMILES	D2 ag-1	D2 PAM-1	D2 ag-2	D2 antag	D2 PAM-2
COc1ccc(NC(=O)C2CSC3c4ccccc4C(=O)N23)cc1 (centres undefined)	-2	-3	-1	32*	-9
COc1ccccc1CCNC(=O)CCc1c(C)c2cc3c(C)c(C)oc3cc2oc1=O	-1	1	x	x	x
O=C(O)C1C2C=CC(C3CC23)C1C(=O)O (centres undefined)	x	x	0	x	5
CCOC(=O)CSc1nnc(CNC(=O)c2cccc(C)c2)n1C	0	4	u	35*	0
C=CCC1(O)C(=O)N2C(=C1C(=O)N1CCOCC1)c1ccccc1CC2(C)C (centres undefined)	1	-7	-2	45*	-6
COc1ccccc1N1CCN(CCCCCCOc2ccc(F)cc2)CC1	6	-48	-1	81*	-30
O=C(N/N=C/c1ccccc1O)C1CC(=O)N(c2ccc(Cl)cc2)C1 (centres undefined)	0	-23	3	35*	-19
C#CCSc1nccc(-c2nn(-c3ccc(C)cc3)ccc2=O)n1	0	-18	-4	32*	-32
O=C(Nc1cccc(Cl)c1)NC1CCN(C2CCCCC2)C1 (centres undefined)	-1	-22	5	85*	-26
CCOc1ccc(Cl)cc1S(=O)(=O)n1cnc2ccccc21	0	-2	2	-6	-2
COc1cc(NC(=S)NCc2cccs2)cc(OC)c1	-1	-5	2	-24	-14
O=C1CCCCCN1CSc1nc2ccccc2s1	-2	36*	-4	3	-6
COC(=O)c1cnn(-c2ccc(C)c(C)c2)c1-n1cccc1	0	13	-3	30*	-2
COc1ccc2c(=O)c3c(=O)n(CCc4ccccc4)c(C)nc3oc2c1	x	x	1	x	0
Cc1ccccc1-n1nnnc1Sc1nnnn1-c1ccccc1	0	2	-1	12	-10
O=c1cc(-c2ccccc2)oc2cc(OCc3ccccc3)cc(O)c12	1	-8	2	51*	-8
Cc1cc(C(C)(C)C)ccc1OC(=O)C1=CC=CN2CCS(=O)(=O)N=C12	1	7	-5	40*	1
CN(C)C1=NCCN1CC1CCCC1	0	8	-5	-8	-15
CC1=C(C)CC(C(=O)N2CCN(Cc3ccccc3)CC2)C(C(=O)O)C1 (centres undefined)	4	30*	-4	0	-23
CCS(=O)(=O)Nc1ccc2[nH]c(=O)[nH]c2c1	3	-7	-5	33*	1
O=[N+]([O-])c1cccc(NC(=S)NCCc2ccccc2)c1	-1	7	-6	80*	-32
O=[N+]([O-])c1ccccc1OCC(O)CN1CCN(CC(O)COc2ccccc2[N+](=O)[O-])CC1 (centres undefined)	1	-22	-2	92*	-65
Cn1c(-c2cc3ccccc3oc2=O)nc2ccccc21	-3	0	-5	-2	-7
COc1ccc(-c2noc(CN(C(=O)c3ccccc3Cl)C(C)C)n2)cc1	1	0	x	x	x
CN(C(=O)c1ccccc1C(=O)OCC(=O)Nc1cccc(Br)c1)c1ccccc1	0	5	-1	14	-12
SMILES	D2 ag-1	D2 PAM-1	D2 ag-2	D2 antag	D2 PAM-2
CCCCN(CC)CCCNC(=O)c1ccc2c(c1)N(Cc1ccc(C)cc1)C(=O)c1ccccc1S2	0	-4	x	x	x
NC(=O)c1c(NC(=O)Cc2ccccc2)sc2c1CCN(Cc1ccccc1)C2	1	-18	3	47*	-11
O=C(c1ccco1)[C@@H]1[C@@H]2C(=O)N(c3ccc(F)cc3)C(=O)[C@@H]2[C@H]2C=Cc3ccccc3N21	1	12	-1	43*	-1
O=C(c1cc(COc2ccc(F)cc2Cl)on1)N(CCO)Cc1cccs1	-2	5	1	19	-16
Cn1c(=O)c2c(ncn2CC(=O)N2CCN(c3ccc([N+](=O)[O-])cc3)CC2)n(C)c1=O	0	-1	0	-4	-2
COc1ccc(C(CNC(=O)C(C)(C)Oc2ccc(Cl)cc2)N2CCCC2)cc1 (centres undefined)	0	-24	-1	97*	-37
